Potency data for seven compounds are collected here from PubChem BioAssay (Tox21).

Records with an inconclusive call do not appear. More than one record can exist for a structure, and the calls need not agree. Activity calls are given as the source filed them. Unless noted, the call rests on the fitted dose curve.

The nature of assay [1]: Nuclear factor erythroid 2-related factor 2/antioxidant responsive element (Nrf2/ARE) small molecule agonists: qHTS cell viability counter screen in human keratinocytes (AID 1919968; active means well fitted curve in the direction sought with a large enough effect in the repeat runs; an effect the other way counts as inactive or inconclusive; further: nearly all actives have a fitted effect of over 55% in size; further: potency means the concentration at half of the fitted maximal effect). The procedure, abridged: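 CellTiter-Fluor fluorescence, read 1 h after reagent, gave viability in the same wells as the ARE-luciferase assay. KeratinoSens cells (1,500/well) had 23 h compound exposure at 37 C/5% CO2 following 5 h plating.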

A short description of assay [2]: Nuclear factor erythroid 2-related factor 2/antioxidant responsive element (Nrf2/ARE) small molecule agonists: luciferase reporter gene qHTS assay in human keratinocytes (AID 1919969). Further: nearly all actives have a fitted effect of over 35% in size.
The target of assay [3] is Gonadotropin-releasing hormone receptor (Homo sapiens) (UniProt P30968). The assay can be described thus: Human gonadotropin-releasing hormone receptor (GnRHR) small molecule agonists, calcium flux assay in GnRHR-HEK293 cells (AID 1920063). Further: nearly all actives have a fitted effect of over 35% in size. The procedure, abridged: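 Agonist mode: compounds at 15 concentrations, in triplicate, went onto calcium dye-loaded GnRHR-HEK293 cells. Intracellular calcium was then followed as 480/540 nm fluorescence at 1 s intervals over 3 min.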
In general terms: A change in cytosolic calcium serves as a functional read-out for many receptors and channels.

Assay [4] has as its target KiSS-1 receptor (Homo sapiens) (UniProt Q969F8). The assay can be described thus: Human kisspeptin (KISS1R) small molecule agonists, calcium flux assay in KISS1R-HEK293 cells (AID 1920064; active means well fitted curve in the direction sought with a large enough effect in the repeat runs; an effect the other way counts as inactive or inconclusive). The procedure, abridged:
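Agonist mode: intracellular calcium rise tracked at 1 s intervals over 3 min (480/540 nm) immediately after compound addition to dye-loaded KISS1R-HEK293 stable cells. Each compound tested at 15 concentrations in triplicate.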

Assay [5] in a line: G protein-coupled receptor (GPCR) small molecule agonists, calcium flux assay: HEK293 wild type cell line counter screen (AID 1920065). Summed up:
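Calcium flux counter screen: compound added in agonist mode at 15 concentrations in triplicate to dye-loaded parental HEK293 cells. Fluorescence (480/540) read kinetically for 3 min; ATP served as positive control.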

Assay [6] is described as follows: p53 small molecule agonists, cell-based qHTS assay with human liver microsomes: qHTS cell viability counter screen (AID 1963579). Further: nearly all actives have a fitted effect of over 45% in size. The procedure, abridged:
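p53RE-bla cells (4,000/well) were pre-incubated 5 h at 37 C, then given compounds in DMSO plus human liver microsomes (0.5 mg/mL final) and NADPH (0.5 mg/mL final) for 16 h at 37 C. Viability was read by CellTiter-Glo luminescence.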
(In general: Quantitative high-throughput screening tests each substance at several concentrations.)

The nature of assay [7]: p53 small molecule agonists, cell-based qHTS assay with rat liver microsomes: qHTS cell viability counter screen (AID 1963580). Further: nearly all actives have a fitted effect of over 45% in size. Summed up:
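Rat liver microsome (0.5 mg/mL final) and NADPH (0.5 mg/mL final) co-incubation with compounds for 16 h at 37 C on HCT-116 p53RE-bla cells; cytotoxicity taken from intracellular ATP luminescence.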

Assay [8] can be described thus: p53 small molecule agonists, cell-based qHTS assay: qHTS cell viability counter screen (AID 1963581). Further: nearly all actives have a fitted effect of over 45% in size. Summed up:
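Counter screen read by CellTiter-Glo luminescence (ATP content, 30 min at room temperature), run in the same wells as the beta-lactamase reporter read. HCT-116 p53RE-bla cells saw compounds for 16 h at 37 C.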

The target in assay [9] is 5-hydroxytryptamine receptor 2A (Homo sapiens) (UniProt P28223). The assay can be described thus: 5-hydroxytryptamine receptor 2A (HTR2A) small molecule antagonists, cell-based qHTS assay (AID 1963586). Further: nearly all actives have a fitted effect of over 45% in size. The procedure, abridged: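 CHO cells stably expressing human HTR2A were plated for 18 h at 37 C, then loaded with calcium dye for 1 h. Compounds were preincubated 5 min at room temperature before DOI (4 nM solution) was added. Kinetic fluorescence was read for 3 min.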

For assay [10] the target is unchanged. The assay can be described thus: 5-hydroxytryptamine receptor 2A (HTR2A) small molecule agonists, cell-based qHTS assay (AID 1963587). Further: nearly all actives have a fitted effect of over 30% in size. Summed up: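 Kinetic calcium-flux fluorescence (2 min, 1 sec intervals) after compound addition in agonist mode. HTR2A-CHO cells were cultured 18 h, then dye-loaded 1 h at 37 C.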
The target of assay [11] is Muscarinic acetylcholine receptor M1 (Homo sapiens) (UniProt P11229). Kind of assay: Cholinergic receptor muscarinic 1 (CHRM1) small molecule antagonists, cell-based qHTS assay (AID 1963588). Further: nearly all actives have a fitted effect of over 40% in size. Summed up:
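Compounds were tested at 15 concentrations in three independent runs. Dye-loaded CHRM1-CHO cells were exposed 5 min at room temperature before stimulation by acetylcholine added at 50nM. Intracellular calcium was read kinetically on FDSS for 3 min.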

For assay [12] the target is unchanged. The assay can be described thus: Cholinergic receptor muscarinic 1 (CHRM1) small molecule agonists, cell-based qHTS assay (AID 1963589). Further: nearly all actives have a fitted effect of over 35% in size. The procedure, abridged: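 Agonist-mode calcium-flux screen: compounds at 15 concentrations, three independent runs, were pin-transferred onto dye-loaded human CHRM1-CHO cells. Fluorescence was then recorded kinetically every second over minutes.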

Assay [13] can be described thus: cAMP Responsive Elements (CRE) small molecule agonists, cell-based qHTS assay (AID 1963590). Summed up: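 Agonist mode: compound added to CRE-bla HEK 293T cells (2,000/well, 18 h after plating) for 3 h at 37 C/5% CO2. Reporter activity detected via FRET beta-lactamase substrate, 2 h room-temperature loading.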
The nature of assay [14]: cAMP Responsive Elements (CRE) small molecule antagonists, cell-based qHTS assay (AID 1963591; active means well fitted inhibition curve with a large enough effect in the signal ratio in the repeat runs, not every such curve was filed as active; the % refers to the signal ratio). Summed up: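 Antagonist mode: compounds are added alongside the adenylyl cyclase activator NKH477 (0.25 uM final) to CRE-bla HEK293T cells for 3 h. LiveBLAzer FRET substrate, 2 h at room temperature, reports bla expression.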
Assay [15] deals with Beta-2 adrenergic receptor (Homo sapiens) (UniProt P07550). The assay can be described thus: Adrenergic beta2 receptor (ADRB2) small molecule antagonists, cell-based qHTS assay (AID 1963592). Further: series mostly up to about 92 µM; nearly all actives have a fitted effect of over 50% in size. The procedure, abridged:
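Assay format: CHO-ADRB2 cells, 18-20hr seeding at 37C/5% CO2, then compound plus 1nM isoproterenol agonist mix for 0.5hr RT. Homogeneous time-resolved fluorescence cAMP detection after 1hr, expressed as 665/615 nm ratio.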

The target is the same in assay [16]. Kind of assay: Adrenergic beta2 receptor (ADRB2) small molecule agonists, cell-based qHTS assay (AID 1963593).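 Further: CHO cells stably overexpressing human ADRB2.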 Summed up: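 CHO cells stably over-expressing ADRB2 were plated overnight at 37C, then dosed with compounds plus a stimulation mix containing 100uM IBMX and 25uM Ro-20-1724 for 0.5hr at room temperature. cAMP was measured by HTRF competition, 1hr.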

Assay [17] deals with D(2) dopamine receptor (Homo sapiens) (UniProt P14416). The assay can be described thus: Dopamine D2 receptor (DRD2) small molecule agonists, cell-based qHTS assay (AID 1963594). Further: nearly all actives have a fitted effect of over 35% in size. Summed up: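 cAMP accumulation in DRD2-HEK293 cells measured by HTRF after 1 h detection; compounds added 10 min before NKH477 (200nM […]) forskolin-analogue stimulation, 30 min at room temperature, with Ro20-1724 present at 0.1 mM final.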

Assay [18] has the same target. Kind of assay: Dopamine D2 receptor (DRD2) small molecule antagonists, cell-based qHTS assay (AID 1963595; active means well fitted inhibition curve with a large enough effect in the signal ratio in the repeat runs, with a control signal flat; the % refers to the signal ratio). Summed up:
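DRD2-HEK293; 0.1 mM Ro20-1724; cpd 10 min RT; NKH477 200 nM + quinpirole 12 nM, 30 min RT; HTRF cAMP (cAMP-d2/anti-cAMP cryptate), 665/620 nm ratio after 1 h.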

Chain of Beta-2 adrenergic receptor (Homo sapiens) (P07550 whole entry, looked up): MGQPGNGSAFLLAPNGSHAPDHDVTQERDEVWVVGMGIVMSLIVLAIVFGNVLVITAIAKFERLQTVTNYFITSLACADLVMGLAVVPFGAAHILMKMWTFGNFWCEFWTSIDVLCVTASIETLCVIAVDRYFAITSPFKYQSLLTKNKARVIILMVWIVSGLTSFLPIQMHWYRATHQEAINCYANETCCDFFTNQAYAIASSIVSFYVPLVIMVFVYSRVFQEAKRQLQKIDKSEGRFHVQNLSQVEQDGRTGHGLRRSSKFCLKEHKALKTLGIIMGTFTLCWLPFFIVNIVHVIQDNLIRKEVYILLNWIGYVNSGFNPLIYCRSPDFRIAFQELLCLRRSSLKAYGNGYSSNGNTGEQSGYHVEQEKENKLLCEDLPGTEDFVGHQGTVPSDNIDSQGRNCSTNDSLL
Chain of D(2) dopamine receptor (Homo sapiens) (P14416 whole entry, looked up): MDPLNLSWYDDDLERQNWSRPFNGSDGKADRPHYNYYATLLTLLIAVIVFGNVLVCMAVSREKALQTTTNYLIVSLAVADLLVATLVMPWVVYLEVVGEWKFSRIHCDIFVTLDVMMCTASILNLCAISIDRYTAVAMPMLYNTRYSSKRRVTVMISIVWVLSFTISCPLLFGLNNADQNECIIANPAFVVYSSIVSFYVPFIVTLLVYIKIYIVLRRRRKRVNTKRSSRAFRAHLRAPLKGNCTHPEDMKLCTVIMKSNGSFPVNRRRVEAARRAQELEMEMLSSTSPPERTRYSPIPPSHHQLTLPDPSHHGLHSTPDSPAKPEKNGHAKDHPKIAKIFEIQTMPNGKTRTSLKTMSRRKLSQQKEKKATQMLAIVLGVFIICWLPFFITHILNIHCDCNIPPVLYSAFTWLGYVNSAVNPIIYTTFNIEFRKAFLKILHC
Chain of Muscarinic acetylcholine receptor M1 (Homo sapiens) (P11229 whole entry, looked up): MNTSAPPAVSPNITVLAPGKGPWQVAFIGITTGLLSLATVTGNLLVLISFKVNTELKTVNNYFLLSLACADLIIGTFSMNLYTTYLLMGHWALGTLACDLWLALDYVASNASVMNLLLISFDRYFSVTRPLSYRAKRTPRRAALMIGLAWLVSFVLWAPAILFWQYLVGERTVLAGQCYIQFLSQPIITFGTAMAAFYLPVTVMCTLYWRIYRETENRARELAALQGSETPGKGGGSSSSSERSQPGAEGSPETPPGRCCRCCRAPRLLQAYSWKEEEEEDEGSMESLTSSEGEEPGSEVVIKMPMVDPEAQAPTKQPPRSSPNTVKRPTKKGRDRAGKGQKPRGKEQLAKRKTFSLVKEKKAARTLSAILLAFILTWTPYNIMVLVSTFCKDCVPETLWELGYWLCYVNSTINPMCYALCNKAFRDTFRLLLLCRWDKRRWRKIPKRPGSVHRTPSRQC
Chain of KiSS-1 receptor (Homo sapiens) (Q969F8 whole entry, looked up): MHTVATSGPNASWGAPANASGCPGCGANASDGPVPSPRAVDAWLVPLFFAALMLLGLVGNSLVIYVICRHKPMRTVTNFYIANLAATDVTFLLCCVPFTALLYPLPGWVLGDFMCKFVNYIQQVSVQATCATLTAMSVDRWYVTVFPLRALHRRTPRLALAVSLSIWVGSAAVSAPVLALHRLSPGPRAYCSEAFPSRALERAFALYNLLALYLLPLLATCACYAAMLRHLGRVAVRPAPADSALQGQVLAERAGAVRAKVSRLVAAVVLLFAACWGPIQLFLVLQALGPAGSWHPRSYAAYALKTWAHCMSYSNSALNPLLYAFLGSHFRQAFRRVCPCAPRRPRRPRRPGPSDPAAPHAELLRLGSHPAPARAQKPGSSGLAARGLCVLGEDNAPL
Chain of 5-hydroxytryptamine receptor 2A (Homo sapiens) (P28223 whole entry, looked up): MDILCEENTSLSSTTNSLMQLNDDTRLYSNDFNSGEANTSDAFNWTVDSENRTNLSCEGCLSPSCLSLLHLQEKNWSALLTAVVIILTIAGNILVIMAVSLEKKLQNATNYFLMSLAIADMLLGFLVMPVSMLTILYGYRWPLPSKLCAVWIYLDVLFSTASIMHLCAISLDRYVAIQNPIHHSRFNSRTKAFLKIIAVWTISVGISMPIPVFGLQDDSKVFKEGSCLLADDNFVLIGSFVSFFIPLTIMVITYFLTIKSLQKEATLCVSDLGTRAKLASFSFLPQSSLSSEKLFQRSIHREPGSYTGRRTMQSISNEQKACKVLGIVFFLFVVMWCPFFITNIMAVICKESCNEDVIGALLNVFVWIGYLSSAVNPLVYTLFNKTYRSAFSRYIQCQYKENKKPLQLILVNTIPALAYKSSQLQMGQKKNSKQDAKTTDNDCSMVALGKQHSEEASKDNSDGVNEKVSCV
Chain of Gonadotropin-releasing hormone receptor (Homo sapiens) (P30968 whole entry, looked up): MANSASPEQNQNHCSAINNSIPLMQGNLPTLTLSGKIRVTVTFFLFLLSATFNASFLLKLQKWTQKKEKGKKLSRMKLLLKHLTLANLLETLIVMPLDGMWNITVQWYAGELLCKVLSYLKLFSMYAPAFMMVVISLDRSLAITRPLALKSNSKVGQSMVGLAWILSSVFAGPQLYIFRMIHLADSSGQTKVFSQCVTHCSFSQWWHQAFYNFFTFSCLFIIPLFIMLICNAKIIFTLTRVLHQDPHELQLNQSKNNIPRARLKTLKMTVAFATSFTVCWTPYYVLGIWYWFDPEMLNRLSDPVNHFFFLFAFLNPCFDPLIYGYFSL

`CC1(C)OC[C@@H]2O[C@@]3(C(=O)O)OC(C)(C)O[C@H]3[C@@H]2O1`: the Potency entry in [1], in [2], in assay [3], in [4], in [5] and in assay [6] was “inactive” in each case. Besides, the Potency result in assay [7], in [8], in [9], in assay [10], in [11] and in assay [12] was “inactive” in each case. Further, the Potency result in [13], in [14], in assay [15], in [16], in assay [17] and in [18] was “inactive” each time.

On to `Cc1ccc(N)c([N+](=O)[O-])c1`, for which the Potency entry in [1], in [2], in assay [3], in [4], in [5] and in [6] was “inactive” in each case. The Potency entry in assay [8], in [9], in assay [10], in [11], in assay [12] and in assay [13] was “inactive” in each case. Further, the Potency result in [14], in assay [15], in assay [16], in [17] and in assay [18] was “inactive” throughout.

Turning to `CC1=CC[C@H]2C[C@@H]1C2(C)C`, the Potency result in assay [1], in [2], in assay [3], in assay [4], in [5] and in assay [6] was “inactive” each time. The Potency result in assay [7], in assay [8], in assay [9], in [10], in assay [11] and in assay [12] was “inactive” in each case. For the same compound, the Potency result in assay [13], in assay [14], in assay [15], in assay [16], in [17] and in [18] was “inactive” throughout.

`Nc1nc(=S)c2[nH]cnc2[nH]1`: the Potency in assay [1] is 66.8 µM (active) and inactive. Moreover, the Potency entry in assay [2], in assay [3], in assay [4], in assay [5], in assay [6] and in assay [7] was “inactive” throughout. For the same compound, the Potency result in [13], in assay [14], in assay [15], in assay [16], in [17] and in [18] was “inactive” in each case.

As for `COc1ccc(CN(CCN(C)C)c2ccccn2)cc1`, the Potency entry in assay [1], in assay [2], in assay [3], in assay [4], in assay [5] and in [6] was “inactive” throughout. In addition, the Potency entry in [7], in [8], in assay [13], in assay [14], in assay [15] and in [16] was “inactive” throughout. The Potency entry in assay [17] and in assay [18] was “inactive” in each case.

`CCCC(=O)O`: the Potency result in [1], in [2], in assay [3], in assay [4], in assay [5] and in [6] was “inactive” throughout. Moreover, the Potency entry in assay [8], in assay [9], in assay [10], in assay [11], in assay [12] and in assay [13] was “inactive” throughout. For the same compound, the Potency entry in assay [14], in [15], in assay [16], in [17] and in [18] was “inactive” each time.

Turning to `O=Nc1ccc(O)cc1`, the Potency entry in assay [1], in [2], in [3], in assay [4], in assay [5] and in [6] was “inactive” throughout. Moreover, the Potency entry in assay [7], in assay [8], in [9], in [10], in assay [11] and in assay [13] was “inactive” in each case. In addition, the Potency entry in [14], in assay [15], in assay [16], in assay [17] and in assay [18] was “inactive” each time.
